LYPLA2 counter = counter-screen for PME1 inhibitors: inhibitors of human LYPLA2. inhibition, % at 5.9 µM. actives 0.38% (n = 320,000). recombinant LYPLA2, FP-Rh probe fluorescence polarization;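 active = inhibition above the screen-wide mean plus 3 SD, limit set per campaign, cut at about 26% in these data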;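 note: 0% = LYPLA2 with DMSO and 100% = wells lacking LYPLA2 enzyme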
Target sequence (O95372 whole entry, looked up): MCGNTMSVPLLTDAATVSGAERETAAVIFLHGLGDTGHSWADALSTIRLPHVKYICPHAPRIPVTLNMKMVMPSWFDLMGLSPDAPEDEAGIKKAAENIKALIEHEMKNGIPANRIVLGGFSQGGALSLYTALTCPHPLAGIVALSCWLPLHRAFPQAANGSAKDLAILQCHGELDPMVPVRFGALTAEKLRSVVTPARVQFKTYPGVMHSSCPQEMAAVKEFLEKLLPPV
LYPLA1 counter = LYPLA1 (human) inhibition in PME1 counter-screen. AID 2174. O75608. recombinant LYPLA1, FP-Rh probe fluorescence polarization. inhibition, % at 5.9 µM. actives 0.16% (n = 320,000);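 active = inhibition above the mean of all tested compounds plus 3 SD, set per campaign, cut at about 14% in these data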;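 note: inhibitors block serine hydrolase probe labeling of LYPLA1 so polarization falls; 0% = enzyme with DMSO and 100% = wells lacking LYPLA1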
Target sequence (O75608 whole entry, looked up): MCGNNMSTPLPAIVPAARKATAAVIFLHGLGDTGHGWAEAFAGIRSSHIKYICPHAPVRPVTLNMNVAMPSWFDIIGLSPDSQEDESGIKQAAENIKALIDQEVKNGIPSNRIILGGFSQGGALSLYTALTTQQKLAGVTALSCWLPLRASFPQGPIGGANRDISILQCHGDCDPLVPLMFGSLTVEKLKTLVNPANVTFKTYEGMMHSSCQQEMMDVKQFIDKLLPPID
PAD4 inh = inhibitors of human PAD4. Q9UM07. recombinant PAD4, RCA probe fluorescence polarization. inhibition, % at 6.36 µM. actives 0.41% (n = 330,000);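 active = percent inhibition above a cutoff equal to the mean of all tested compounds plus 3 SD, cut at about 15% in these data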;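 note: 0% = PAD4 with RCA probe and DMSO and 100% = probe without PAD4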
PME-1 primary = PME-1 (human) inhibition; Q9Y570; recombinant PME-1, FP-Rh probe fluorescence polarization; inhibition, % at 5.9 µM; actives 0.53% (n = 320,000);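 active = inhibition above the campaign mean of all compounds plus 3 SD, cut at about 26% in these data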;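 note: competitive labeling of PME-1 active site by serine hydrolase directed probe; 0% = PME-1 with DMSO and 100% = wells lacking PME-1 enzyme; inhibitors block probe labeling so polarization falls and inhibition rises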
Fam108B counter = counter-screen for RBBP9 inhibitors: inhibitors of mouse Fam108B. recombinant Fam108B, FP-Rh probe fluorescence polarization. inhibition, % at 9.51 µM. actives 0.33% (n = 300,000). AID 1947;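 active = inhibition above the screen mean inhibition plus 3 SD, computed separately per campaign, cut at about 18% in these data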;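 note: inhibitors lower polarization as less probe binds the enzyme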
GSTO1 counter = counter-screen for RBBP9 inhibitors: inhibitors of human GSTO1; recombinant GSTO1, activity-based probe fluorescence polarization; inhibition, % at 5.96 µM; actives 1.1% (n = 300,000); AID 1974;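 active = inhibition above the campaign mean inhibition plus 3 SD, cut at about 35% in these data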;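 note: 0% = GSTO1-1 with DMSO and 100% = wells lacking GSTO1-1 enzyme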
Target sequence (P78417 whole entry, looked up): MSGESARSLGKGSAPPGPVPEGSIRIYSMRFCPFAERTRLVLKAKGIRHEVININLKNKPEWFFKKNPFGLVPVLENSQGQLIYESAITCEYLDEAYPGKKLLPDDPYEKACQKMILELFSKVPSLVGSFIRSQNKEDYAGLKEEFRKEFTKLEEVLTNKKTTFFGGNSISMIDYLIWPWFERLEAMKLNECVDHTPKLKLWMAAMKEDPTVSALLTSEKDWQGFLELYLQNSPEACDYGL
PAD4 confirm = confirmation of human PAD4 inhibitors. shares compounds with PAD4 inh. recombinant PAD4, RCA probe fluorescence polarization. inhibition, % at 6.36 µM. actives 28% (n = 1,200);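 active = mean inhibition across replicates above the hit cutoff set by the earlier primary screen, cut at about 15% in these data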;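 note: inhibitors block active-site labeling by the probe so polarization falls; 0% = PAD4 with probe and DMSO and 100% = probe without PAD4 enzyme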
The depositor's hits bear a star; nt = no result shown. Sampled rows, rich in hits. Any-hit rate of the full collection: about 1.7%.

SMILES | LYPLA2 counter | LYPLA1 counter | PAD4 inh | PME-1 primary | Fam108B counter | GSTO1 counter | PAD4 confirm
COc1cccc(/C=C2\Oc3ccc(O)cc3C2=O)c1O | -1.2 | -0.3 | 15.7* | 5.6 | 4.9 | -12.5 | 4.8
COc1ccc(OC)c(N/C(C)=C/C(=O)c2ccncc2)c1 | -4.6 | -2.8 | 23.2* | -6.1 | 1.5 | 2.3 | -4.5
Cc1cc(C)c(S(=O)(=O)Nc2ccc(Cl)cn2)c(C)c1 | 6.9 | 2.5 | 21.4* | -4.8 | 2.1 | 3.6 | 1.1
CC(=O)c1ccc(NC(=O)Nc2ccc3c(c2)N(C)C(=O)CS3)cc1 | -18.1 | -20.4 | -7.4 | -9.8 | 11.8 | -10.5 | nt
CC(NC(=O)c1ccncc1)c1ccc(Cl)cc1Cl (centres undefined) | -0.4 | -0.1 | 0.1 | 0.2 | -1.5 | -8.6 | nt
COc1ccc(C2=NNC(=Nc3cc(S(=O)(=O)N(C)C)ccc3C)SC2)c(OC)c1 | 2.2 | -1.4 | 17.5* | 11.6 | -5.6 | 11.9 | 12.1
CCc1nnc(N/N=C/c2c(F)cccc2Cl)n1N | 5.5 | -0.2 | 37.3* | -2.8 | 3.4 | 22.6 | 2.3
Cc1ccc(CC2CC(=O)N(CCc3ccccc3)C2=O)cc1 (centres undefined) | 3.5 | 4.2 | -1.5 | 2.0 | 0.5 | 2.5 | nt
O=CN/N=C/c1c(O)ccc2ccccc12 | -4.1 | 0.0 | -3.3 | -0.8 | -6.0 | 15.4 | nt
COCC(=O)N(CCc1ccc(OC)c(OC)c1)Cc1nc2ccccc2c(=O)[nH]1 | 9.9 | 2.6 | 22.4* | -1.0 | 1.1 | 2.4 | 6.5
CCC(C)n1c(NC(=O)c2ccccc2)c(C#N)c2nc3ccccc3nc21 (centres undefined) | -11.3 | -5.4 | 28.9* | -5.0 | -8.1 | 24.5 | -17.5
CCOc1cc(/C=C2\C(=O)N(CCC#N)N=C2C)ccc1OCC(N)=O | 3.3 | 8.4 | 56.9* | -2.3 | -1.2 | 54.5* | -5.7
CC1(C)Cc2c(c(-c3ccccc3)[nH]c(=O)c2C#N)CS1 | -1.8 | -2.8 | 0.7 | -4.7 | 1.7 | -2.4 | nt
Cc1ccc2c(c1)N(C(=O)c1ccco1)C(C)(C)c1ssc(=S)c1-2 | 10.1 | 3.1 | 15.8* | 12.2 | 2.7 | -6.2 | 23.6*
CCOC(=O)c1cc(C)sc1NC(=O)CSC1=NCCS1 | 6.2 | 2.8 | 15.3* | 5.1 | -4.9 | 1.4 | 19.4*
Cc1ccc(/C=N/NC(=O)C2COc3ccccc3O2)s1 (centres undefined) | 4.2 | 2.6 | -0.8 | 0.1 | 1.9 | 20.3 | nt
CCOc1ccccc1NC(=O)CSc1nc2nc(-c3cccs3)cc(C(F)(F)F)c2c(=O)[nH]1 | -11.8 | -6.2 | -4.2 | -0.8 | -11.3 | -87.7 | nt
O=C1/C(=C/c2cccs2)SC(=S)N1NS(=O)(=O)c1ccccc1 | -5.8 | -1.4 | -4.4 | 6.2 | -3.1 | 24.7 | nt
Brc1ccc(-c2nc(-c3ccncc3)no2)o1 | 8.5 | 2.0 | 15.3* | 0.1 | 1.8 | 7.0 | 4.1
CC(C)(C)c1cc[n+](-c2[nH]c(=O)sc2/C=N/NC([S-])=Nc2ccccc2)cc1 | 7.5 | 4.2 | 16.6* | 6.2 | 6.2 | 30.9 | 12.6
C#CCn1cc(/C=C2\NC(=O)NC2=O)c2ccccc21 | 6.0 | -0.6 | -2.1 | 6.5 | -0.8 | 4.1 | nt
Cc1csc(NC(=O)CSc2ncnc3c2cnn3-c2ccccc2Cl)n1 | 1.0 | 1.0 | 14.9* | -1.7 | -1.8 | -23.6 | 8.1
COc1cc(/C=N/NC(=O)CCn2nnc3ccccc32)ccc1O | 1.5 | -2.9 | -2.3 | 5.9 | -0.4 | -0.9 | nt
CCOC(=O)c1sc(NC(=O)c2ccc(Cl)s2)cc1C | 0.3 | -0.7 | 1.3 | -6.5 | -0.6 | 1.8 | nt
CCC(=O)N(Cc1cc(=O)[nH]c2ccccc12)c1ccccc1C | 1.2 | 0.2 | 17.6* | 10.5 | 0.3 | -3.8 | 21.5*
SMILES | LYPLA2 counter | LYPLA1 counter | PAD4 inh | PME-1 primary | Fam108B counter | GSTO1 counter | PAD4 confirm
CC(C)C[C@H](NS(=O)(=O)c1ccc(Br)cc1)C(=O)O | -0.4 | 1.2 | 6.1 | -8.2 | -4.3 | 1.5 | nt
COc1ccc(C(=O)CSc2cc(C)nc3nc(C)nn23)cc1OC | -0.3 | 1.6 | 28.3* | 7.0 | 5.7 | -2.5 | 25.9*
CN(C)S(=O)(=O)c1cccc(NC(=O)CSc2ncnc3ccccc23)c1 | 0.7 | -3.9 | 15.1* | 2.7 | -0.5 | -3.6 | 12.3
CSc1cnc2c(=O)n(C)c(=O)[nH]c2n1 | -10.9 | -2.0 | -2.8 | 3.6 | -1.7 | 5.2 | nt
Cc1ncsc1C(=O)N1CCCC(CNS(=O)(=O)c2cccs2)C1 (centres undefined) | -5.9 | -1.7 | -6.8 | 0.3 | 2.9 | 5.8 | nt
C#CC(=O)N(c1ccc(OC)cc1OC)C(C(=O)NC1CCCC1)c1cccs1 (centres undefined) | -4.4 | 2.3 | -0.5 | -3.7 | -0.2 | 14.5 | nt
COCCn1cnc2c1c(=O)n(Cc1ccc(C#N)cc1)c(=O)n2Cc1ccccc1 | 3.1 | 5.5 | 19.6* | 0.3 | 3.0 | 9.1 | 2.3
Cc1ccc(N(Cc2cc(=O)[nH]c3ccccc23)C(=O)C(C)C)cc1 | 6.4 | -1.2 | 25.8* | 2.1 | 4.7 | -16.3 | 24.5*
Cc1nnc(N/N=C/c2cc([N+](=O)[O-])c(N3CCC(C)CC3)cc2N2CCC(C)CC2)n1N | 16.5 | -0.8 | 44.0* | 4.7 | 11.7 | 32.3 | 2.8
O=C(Oc1ccc(-c2cnc3ccccc3n2)cc1)c1ccc(Br)o1 | 0.3 | 1.2 | 39.1* | -6.8 | 1.9 | 5.2 | 27.1*
C=CCOc1ccccc1OCC(O)CNC(C)C (centres undefined) | -0.3 | 0.0 | -8.8 | -1.2 | -2.2 | 0.8 | nt
CCSc1ccc(-c2nn(-c3ccccc3)cc2/C=C(/C#N)C(=O)NCCCOC)cc1 | 3.8 | 1.8 | 18.4* | 2.3 | -7.8 | -5.2 | 31.8*
COc1ccc(CCn2c(C)cc(C(=O)CSc3nc(N)cc(=O)[nH]3)c2C)cc1 | -7.5 | -6.6 | 30.5* | -15.4 | -0.3 | -14.2 | 9.2
O=C1c2ccccc2NC(c2cccc(O)c2)N1c1ccccc1 (centres undefined) | -8.6 | -2.8 | -3.5 | -5.5 | -5.0 | -1.7 | nt
Cc1nnc(-c2cnn(-c3ccccc3)c2N)n1Cc1ccc(F)cc1 | 7.2 | 1.5 | 4.7 | 0.0 | 3.6 | 8.7 | nt
O=C(CCCN1C(=O)c2ccccc2C1=O)OC1CSCC1NC(=O)c1ccccc1 (centres undefined) | 5.4 | -1.4 | -1.4 | 3.4 | -5.9 | 3.9 | nt
COc1cc(NS(=O)(=O)c2ccc(Nc3nc(-c4ccccc4)cs3)cc2)nc(OC)n1 | 4.9 | 9.0 | 3.4 | -2.3 | 14.4 | 9.7 | nt
COc1ccc(OC)c(S(=O)(=O)Oc2ccc(N)c3ccccc23)c1 | -6.4 | -5.3 | 21.4* | 8.5 | 3.0 | 35.0* | -9.8
O=C(CSc1nc(Nc2ccccc2)nc(N2CCOCC2)n1)NC1CCCCC1 | -6.5 | 0.1 | -4.6 | -0.4 | 5.1 | 0.0 | nt
O=C1N/C(=C/c2ccc(N3CCOCC3)o2)C(=O)N1c1ccccc1 | 0.6 | -5.3 | 119.3* | -1.2 | 5.8 | 1.3 | 4.1
O=C1C(Br)=Cc2cccc3cccc1c23 | 4.0 | 5.2 | 91.4* | 9.5 | 9.1 | 6.3 | 62.0*
Cc1[nH]n(-c2ccccc2)c(=O)c1C(c1ccccc1[N+](=O)[O-])C(C#N)C#N (centres undefined) | 1.7 | 0.0 | 22.3* | 2.1 | 5.3 | 7.7 | 2.3

Screening data: PubChem BioAssay, The Scripps Research Institute Molecular Screening Center
